Screening data (PubChem)
Vaccinia Venus – qHTS for Stage-Specific Inhibitors of Vaccinia Orthopoxvirus: Venus Reporter Primary qHTS; actives 0.46% (n = 330,000); Potency, µM (highest dose often 36.5 µM), inactives show top-dose activity change, negative = inhibition, actives largely listed as inhibitors; Vaccinia virus Venus reporter expression, fluorescence; calls by dose curve; tested in A549 cells; note: potency is the fitted concentration of half-maximal effect; nearly all actives have a fitted effect of over 30% in size
Vaccinia mCherry – qHTS for Stage-Specific Inhibitors of Vaccinia Orthopoxvirus: mCherry Reporter Primary qHTS; AID 720579, 2013; actives 0.63% (n = 310,000); Vaccinia virus mCherry reporter infection, fluorescence; Potency, µM (doses to about 36.5 µM), for the others: top-dose activity change, negative = inhibition, usual class: inhibitors; calls by dose curve; tested in A549 cells; note: potency is the fitted concentration of half-maximal effect; nearly all actives have a fitted effect of over 35% in size
HCV inh – qHTS Assay for Inhibitors of Hepatitis C Virus (HCV) | Huh7.5.1 HCVcc-Cre infection, luciferase reporter, 44 h | actives 3.4% (n = 340,000) | AID 651820, 2012 | Potency, µM (series often up to 41.8 µM), for the others: at the top dose activity change, negative = inhibition, actives largely listed as inhibitors; active = well fitted inhibition curve with a large enough effect; inconclusive = small, poorly fitted or top-dose-only effect, or another doubt; inactive = no such curve, though single readings can be large or run the other way; note: potency is the fitted concentration of half-maximal effect
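Luciferase read-out (15 sec integration) after a 15 min room-temperature substrate step quantifies HCVcc-Cre infection. Cells, 1,000 per well, had compound added 4 h post-plating, then virus at ~0.5 moi, and were cultured 44 h.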
HCMV antiviral – qHTS Assay for inhibitors of the human cytomegalovirus (HCMV); HFF cells, HCMV-luciferase reporter, 72 h; hits give low values; activity change, negative = inhibition, % at 57.5 µM; actives 4.5% (n = 410,000); in the data active = activity change below about -60%; inconclusive = no clear call, values can overlap the other calls; inactive = above about -39%
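Cell-based, HFFs, 1000 cells/well, 16 h 37C; cpds in DMSO + HCMV-luc, MOI 1 PFU/cell; 72 h 37C; OneGlo luminescence after 5 min RT; norm. to buffer vs Salinomycin 10uM.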
Lassa entry inh – qHTS for Inhibitors of binding or entry into cells for Lassa Virus | Lassa virus pseudotype entry inhibition, cell reporter | actives 1.2% (n = 300,000) | Potency, µM (highest dose often 37.9 µM), inactives show top-dose activity change, negative = inhibition, hits mostly inhibitors; calls by dose curve; tested in HEK293 cells; note: potency is the fitted concentration of half-maximal effect; nearly all actives have a fitted effect of over 50% in size
MARV entry inh – qHTS for inhibitors of binding or entry into cells for Marburg Virus. Potency, µM (top dose mostly 37.8 µM), for inactives: top-dose activity change, negative = inhibition, usual class: inhibitors. Marburg virus pseudotyped entry inhibition, cell reporter. actives 1.8% (n = 300,000); calls by dose curve; tested in HEK293 cells; note: potency is the fitted concentration of half-maximal effect
* = called active by the depositor; i = inactive; ? = inconclusive; · = no result shown; ! = not confirmed by another sample; [ ] = another dose, or the depositor's remark. This is a sample that favours compounds with a hit; in the whole collection about 7.8% have one here. % is set by controls: 0 for no effect and ±100 for the full control effect.

SMILES	Vaccinia Venus	Vaccinia mCherry	HCV inh	HCMV antiviral	Lassa entry inh	MARV entry inh
Cc1cccc(NC(=O)c2c([N+](=O)[O-])c(C(C)(C)C)nn2C)c1	-17.5%	-21.9%	-1.6%	-25.2	?	?
CCOc1ccccc1CNC(=O)Cn1nc(C)c2c(C)n(-c3ccc(C)cc3)nc2c1=O	·	·	2.82µM*	·	·	·
Cc1sc2ncnc(N(C)Cc3ccco3)c2c1C	-18.2%	·	?	-70.8*	-13.1%	-6.2%
O=C(Nc1ccc(O)cc1)c1cc(S(=O)(=O)N2CCCC2)ccc1Cl	-17.2%	-18.0%	-24.8%	-97.0*	-1.9%	?
Cc1ccccc1/C=N/NC(=O)Cc1ccc(Cl)cc1	-14.3%	-20.4%	-22.3%	-13.9	-2.4%	-2.5%[46.1 µM]
COc1ccc(-n2cc(-c3ccc4c(c3)OCO4)n(CC(=O)Nc3cccc(C)c3C)c2=O)c(OC)c1	-13.9%	-16.5%	·	-86.0*	?	?
CCN1C[C@@]2(COC)C3[C@@H](OC)C4[C@@H]1C3([C@@H]1C[C@@]3(O)[C@H](OC(=O)c5ccccc5)[C@@H]1[C@]4(OC(C)=O)[C@@H](O)[C@@H]3OC)[C@H](OC)C[C@H]2O	·	·	·	·	·	1.1%
O=C(Nc1ccc2oc(-c3cc(Br)ccc3Cl)nc2c1)c1ccc2ccccc2c1	-27.3%	?	·	-93.5*	1.1%[46.1 µM]	·
CCCn1c(=N)c(C(=O)NC2CCCC2)cc2c(=O)n3cc(C)ccc3nc21	0.7%	20.6%	·	-18.8	5.3%[46.1 µM]	0.4%[46.1 µM]
COc1ccccc1C(=O)OCc1cc(=O)n2nc(C3CC3)sc2n1	-8.6%[7.34 µM]	-8.5%[7.34 µM]	·	?	-0.5%[46.1 µM]	·
O=C(NCCc1nc2ccccc2[nH]1)c1ccc(F)cc1	·	·	?	?	-8.7%	?
Cc1oc2cc3oc(=O)c(CC(=O)N4CCCCC4)c(C)c3cc2c1C	-5.6%	-1.7%	·	-70.8*	-1.6%[46.1 µM]	3.9%[46.1 µM]
O=C(NCc1cccc(C(F)(F)F)c1)c1cc(-c2ccccc2)nn1CC1CC(c2cccnc2)=NO1 (centres undefined)	?	-3.5%	-21.8%	-1.2	·	·
COc1ccccc1NC(=O)c1ccc(-c2ccc(Br)cc2)o1	?	?	8.91µM*	167.7	?	-16.5%
CCCCSc1ccc2nc(-c3ccc(C#N)cc3)cn2c1	-22.7%	·	?	-4.0	?	-25.3%
COc1ccc(CNS(=O)(=O)c2cc(C(=O)Nc3cc(Cl)cc(Cl)c3)ccc2F)cc1	-19.3%	i	·	-78.4*	-13.6%[46.1 µM]	·
COc1ccc(NC(=O)Cn2c(=O)n(Cc3ccccc3Cl)c(=O)c3cc(OC)c(OC)cc32)cc1OC	-12.3%	-13.0%	·	18.0	-14.0%[46.1 µM]	-11.6%[46.1 µM]
O=C(CNC(=O)c1ccccc1F)OCc1nc2ccccc2s1	-0.8%	-14.8%	-11.2%	12.8	?	?
Cc1nnc(N2CCC(C(=O)NCCc3ccccc3Cl)CC2)c2nn(-c3ccccc3)c(C)c12	?	28.2µM*	·	-91.2*	-12.8%[46.1 µM]	·
Cc1nnc(SCc2ccccc2Cl)c2cc3sccc3n12	-0.9%	-9.9%	·	-16.6	12.3%[46.1 µM]	·
Cn1c(=O)c2cc(NC(=S)NC3CCCCC3)ccc2n1Cc1cccc(C(F)(F)F)c1	-8.8%	i	·	-70.5*	·	·
CCC(C(=O)Nc1ccccc1C(=O)OC)n1nc(C)c2c(C)n(-c3ccc(C)cc3)nc2c1=O (centres undefined)	?	?	·	-94.2*	?	·
CCOC(=O)c1c(NC(C)=O)sc2c1CCC(C=O)=C2Sc1ccccc1	-19.4%	?	2.82µM*	108.6	?	?
Oc1ccc(Nc2ncnc3scc(-c4ccccc4)c23)cc1	-29.1%	-0.1%	8.91µM*	-63.9*	?	?
COc1ccc(-c2nc(C#N)c(NCc3ccc(F)cc3)o2)cc1OC	12.6µM*	·	3.55µM*	25.4	-1.4%	0.1%
SMILES	Vaccinia Venus	Vaccinia mCherry	HCV inh	HCMV antiviral	Lassa entry inh	MARV entry inh
O=C(O)C1CCCN1S(=O)(=O)c1ccc(F)cc1 (centres undefined)	·	·	4.8%	·	·	·
Cc1ccc(N(C)S(=O)(=O)c2cc(-c3cnc(C4CC4)o3)ccc2C)cc1	-12.1%	-12.4%	3.16µM*	-17.7	?	?
Cc1ccc(-c2nnc(Nc3ccc4c(c3)OCO4)c3ccccc23)cc1S(=O)(=O)NC(C)C	?	?	?	-92.3*	?	?
COc1cccc(-c2cn3nc4c(nc3n2)CCCC4)c1	-22.6%	·	-5.4%	·	?	?
Cc1ccc2c(Sc3ccccc3)c(C(=O)NCc3ccccc3F)[nH]c2c1	-12.8%	-17.0%	·	-17.7	1.5%[46.1 µM]	-6.3%[46.1 µM]
O=NNc1nc2ccccc2n1Cc1ccccc1	·	·	?	-80.0*	·	·
CC(=O)CC[N+](C)(C)C	-8.7%	-8.1%	?	-34.2	24.1%	2.3%
COc1ccc2c(CNCc3cccs3)c(C(=O)O)n(Cc3ccccc3F)c2c1	-5.9%	-5.4%	·	16.1	-12.7%[46.1 µM]	·
COc1cccc(C(C)(O)c2nc(-c3cnc4ccccc4c3)cs2)c1 (centres undefined)	-2.9%	8.8%	·	-62.5*	·	·
Cc1cc(C)c2nc(N3CCC(C(=O)NCCCN4CCCCC4)CC3)sc2c1	·	·	?	-103.3*	?	?
O=C([C@@H]1C[C@@H](Sc2nc3ccccc3[nH]2)CN1Cc1ccc(Cl)cc1)N1CCN(c2ccccc2F)CC1	-22.1%	-9.7%	·	·	·	·
COc1ccc(-c2cc(CNC(=O)CCl)on2)cc1	8.91µM*	·	?	-62.6*	?	?
Cc1ccc(N2C(=O)NC(NS(=O)(=O)c3ccc(Cl)cc3)(C(F)(F)F)C2=O)cc1C (centres undefined)	-8.5%	-9.5%	·	-24.0	-29.2%[46.1 µM]	1.5%[46.1 µM]
O=C(c1ccco1)N1CCN(C(=O)c2cccn3c(=O)c4c5c(sc4nc23)CCCC5)CC1	·	·	-6.9%	-34.7	·	·
N#Cc1ccc2nc(-c3ccc(CN4CCC(n5cc(-c6ccccc6)[nH]c5=O)CC4)cc3)c(-c3ccccc3)nc2c1	·	·	·	-99.0*	·	·
CC1CCCCN1C(=O)c1cnn2c1NC(=C1CC1)C=C2C(F)F (centres undefined)	-10.6%	i	·	·	·	·
CCCCOc1ccc(CNn2c(C)nc3ccccc3c2=O)cc1	-3.6%	-4.8%	10µM*	?	-1.5%	?
N#Cc1c2n(c3c(=O)n(Cc4ccccc4Cl)cnc13)CCCC2	·	·	11.2µM*	-31.2	?	?
Clc1ccc(CN2CCCCCC2)cc1	-22.4%	-2.3%	-18.2%	17.6	9.6%	-0.2%
